# CHO-K1 Ca PAM – M1 PAM counterscreen hit in parental CHO-K1 cells | ATP EC20, Fluo-8 calcium fluorescence; 0% at ATP EC20, 100% at ATP max | activation, % at 3 µM | actives 0.02% (n = 360,000);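 active = activation above the run cutoff, the mean activation of all test compounds plus 3 SD, cut at about 40% in these data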;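 also: peak over basal fluorescence ratio in a 140 s read after ATP addition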
# M1 ag parental – M1 agonist counterscreen hit in parental CHO-K1 cells; actives 0.48% (n = 360,000); activation, % at 3 µM; AID 602248; Fluo-8 calcium fluorescence; scaled to maximal ATP response, vehicle zero; in the data active = activation above about 15%;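 also: untransfected CHO-K1 host cells lacking M1 receptor as counterscreen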
# M1 ag – agonists of human M1 muscarinic receptor | P11229 | CHO-K1 hM1, Fluo-8 calcium fluorescence, agonist mode; 0% DMSO, 100% acetylcholine EC100 | activation, % at 3 µM | actives 0.33% (n = 360,000);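 active = activation above the run's mean compound activation plus 3 SD, cut at about 16% in these data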;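 also: peak over basal fluorescence ratio within a 140 s kinetic read after compound addition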
# Target sequence (P11229 whole entry, looked up): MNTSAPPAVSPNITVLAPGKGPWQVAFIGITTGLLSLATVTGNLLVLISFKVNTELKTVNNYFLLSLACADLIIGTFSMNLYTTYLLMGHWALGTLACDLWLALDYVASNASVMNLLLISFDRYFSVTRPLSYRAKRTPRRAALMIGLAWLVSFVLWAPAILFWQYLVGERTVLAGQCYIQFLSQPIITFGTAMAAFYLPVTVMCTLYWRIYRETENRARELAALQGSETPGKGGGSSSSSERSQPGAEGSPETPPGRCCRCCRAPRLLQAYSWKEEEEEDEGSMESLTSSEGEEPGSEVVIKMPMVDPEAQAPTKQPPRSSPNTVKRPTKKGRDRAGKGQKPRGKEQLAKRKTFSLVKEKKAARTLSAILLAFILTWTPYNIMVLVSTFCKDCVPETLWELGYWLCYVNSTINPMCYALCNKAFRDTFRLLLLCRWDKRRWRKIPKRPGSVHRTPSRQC
# CHO-K1 Ca antag – nonselective inhibitor or artifact in parental CHO-K1 cells | ATP-induced calcium, Fluo-8 fluorescence | inhibition, % at 3 µM | actives 0.6% (n = 360,000) | AID 602250;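 active = inhibition above a per-plate cutoff, the plate's mean sample inhibition plus 3 SD, cut at about 24% in these data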;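 also: 0% = DMSO plus EC80 ATP and 100% = DMSO alone without ATP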
# CHRM1 PAM – potentiates human M1 receptor response to acetylcholine | P11229 | CHO-K1 hM1, Fluo-8 calcium fluorescence, ACh EC20; 0% = ACh EC20, 100% = maximal ACh | activation, % at 3 µM | actives 0.088% (n = 360,000) | AID 588819; in the data active = activation above about 19%, passing the limit was not always enough
# M1 antag – antagonists of human M1 muscarinic receptor; inhibition, % at 3 µM; actives 1.3% (n = 360,000); CHO-K1 hM1, Fluo-8 calcium fluorescence, ACh EC80 antagonist; P11229;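 active = percent inhibition above its own plate's cutoff, namely the mean of that plate's compound wells plus 3 SD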;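 also: peak over basal fluorescence ratio during 140 s after agonist addition; 0% = ACh EC80 plus DMSO and 100% = DMSO alone without agonist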
# Active calls of the source: *. Only some compounds are listed: those with a hit (about 2.3% of all), similar ones and a draw of the others.
SMILES,CHO-K1 Ca PAM,M1 ag parental,M1 ag,CHO-K1 Ca antag,CHRM1 PAM,M1 antag
O=S1(=O)CC(N2CCN(CC3CC3)CC2)CN1C1CCCC1 (centres undefined),1,0,-4,26*,-1,11
OC(COCC1CC=CCC1)Cn1cnc2ccccc21 (centres undefined),12,1,2,-8,24*,-12
CCn1c(=O)c(C(=O)NNC(=O)c2ccccc2Cl)c(O)c2ccccc21,22,35*,18*,-16,-4,2
Cc1ccc(OCCCn2c(=O)sc3ccccc32)cc1,-10,-1,-2,24*,-10,17
CCC(c1ccc(O)cc1)C(CC)c1ccc(O)cc1 (centres undefined),5,0,-4,7,-13,-2
O=C(Cc1ccc(S(=O)(=O)N2CCOCC2)s1)N1CCN(S(=O)(=O)c2cccc(Cl)c2)CC1,-20,2,-5,-4,1,-9
Cc1ccc(OCC(=O)Nc2ccncc2)cc1C,15,10,3,-15,-4,6
CCc1nc2ccc(C(=O)NCCCN(C)C)cn2c1N(C)CCCc1ccccc1,21,3,-7,-1,-12,10
COc1ccc(Nc2ncnc3ccccc23)c(OC)c1,16,0,-3,-4,0,3
Cc1noc(C)c1COc1ccc(C(=O)OC(C)C(=O)Nc2ccc(S(=O)(=O)N3CCOCC3)cc2)cc1 (centres undefined),10,17*,-6,10,-4,10
O=C(NCCN1CCOCC1)c1ccc(NS(=O)(=O)c2ccccc2)cc1,8,1,-5,-10,7,-6
COc1ccc2oc(C(=O)OCC(=O)N(C)C3CCS(=O)(=O)C3)c(C)c2c1 (centres undefined),8,1,-8,-3,-4,8
CCOCCCn1c(SCC(=O)Nc2ccc(NC(C)=O)cc2)nc2ccccc2c1=O,12,0,-2,-2,2,-18
COc1ccc(CCNC(=O)c2cccc(NS(=O)(=O)c3ccccc3F)c2)cc1OC,12,2,-2,-12,5,-15
CCCCNC(=S)N/N=C1\C(=O)c2cccc3cccc1c23,-9,0,-5,25*,-7,3
COc1cc(C2NC(=O)c3ccccc3O2)ccc1OC(C)C (centres undefined),-10,-1,0,25*,12,-2
Cn1c(=O)c(NCCc2ccccc2)c2c3c(cccc31)C(=O)c1ccccc1-2,-7,124*,166*,70*,-20,80*
O=C(COC(=O)c1cc(-c2cccc(Br)c2)nc2ccccc12)NCC1CCCO1 (centres undefined),-14,0,3,28*,8,4
CCOc1ccc(CN2CCCC(N3CCN(c4ccc(OC)cc4)CC3)C2)cc1 (centres undefined),-23,0,-9,13,-19,35*
CC(C)OC(=O)/C(C#N)=C\c1cccnc1,-7,0,-3,-14,-1,2
COc1ccc(C(=O)Nc2c(N)nc[nH]c2=O)cc1,19,3,-2,-11,10,-5
COc1ccc(CNC(=O)c2cc3c(C)nc4ccccc4c3o2)c(OC)c1,2,8,-5,15,-19,37*
O=C1CN(CC(=O)Nc2ccc(Cl)cc2)CCN1,13,0,-2,-1,3,-6
Cc1c(N2C(=O)/C(=C/c3ccccc3)SC2=S)c(=O)n(-c2ccccc2)n1C,8,1,-5,4,-22,13
COc1cc(C2NC(=O)NC(C)=C2C(=O)OCC2CCCCC2)ccc1O (centres undefined),8,20*,4,-8,8,-10
SMILES,CHO-K1 Ca PAM,M1 ag parental,M1 ag,CHO-K1 Ca antag,CHRM1 PAM,M1 antag
O=C(/C=C/c1cccs1)Nc1nccs1,9,0,-3,-11,11,-13
CCCc1cc(=O)[nH]c(SCC(=O)Nc2ncc(S(=O)(=O)c3ccc([N+](=O)[O-])cc3)s2)n1,-11,0,-3,-2,-2,-4
CC(NC(=O)c1ccccc1NC(=O)CN1CCc2ccccc2C1)c1ccccc1 (centres undefined),40*,7,4,-13,3,-2
O=C(Nc1ccc(F)cc1)C(NC1CCCCC1)c1ccccc1 (centres undefined),-15,0,-8,5,-26,60*
Cc1ccc(C(=O)N[C@H](C(=O)NC2CCCCCCC2)C(C)C)cc1,4,0,-2,-8,2,-7
O=C(Oc1cccc(/C=N/Nc2nc(Nc3ccccc3)nc(N3CCOCC3)n2)c1)c1ccco1,5,4,-6,12,-7,17
O=C(c1ccc(F)cc1)C1CCN(Cc2ccccc2)CC1,4,16*,-5,7,-8,14
O=C(C=Cc1ccccc1)CC(c1ccccc1)N1CCOCC1 (centres undefined),12,-1,-2,-4,-2,4
Cc1ccc(N(CCC#N)C(=O)COC(=O)c2ccccn2)cc1,7,0,0,-5,0,-5
CCOc1ccccc1NS(=O)(=O)c1ccc2oc(=O)ccc2c1,8,11,0,-1,3,-5
CC(=O)c1cccc(OCc2cc(C(=O)N3CCC(N4CCCCC4)CC3)no2)c1,14,1,-5,-10,-22,48*
COc1ccc(CNCCC(c2ccc(OC)cc2)c2ccccc2OC)cc1 (centres undefined),-1,1,-3,4,6,-2
Cc1ccccc1-c1nnn(Cc2cccc(S(=O)(=O)N3CCOCC3)c2)n1,-5,15*,4,8,-11,19
CCC(O)(CCN1CCCCC1)c1ccccc1 (centres undefined),1,0,-5,-1,-22,76*
O=Cc1c[nH]c2ccc(NC(=O)OCc3ccccc3)cc12,-28,-1,2,29*,10,2
Cc1c(C(=O)c2ccc(N(C)C)cc2)c2ccccn2c1CCC#N,-18,0,0,25*,5,2
CCN(CC)CCN(C(=O)c1ccc([N+](=O)[O-])cc1)c1nc2ccc(OC)cc2s1,17,0,-6,-19,8,-12
CCN(CC)c1ncnc2c1ncn2[C@H]1CN(C2CCCC2)C[C@@H](CO)O1,10,0,4,-14,26,-16

# Source: PubChem BioAssay
